The results in this text go back to PubChem BioAssay AID651815 (National Center for Advancing Translational Sciences (NCATS), 2012).

Out of some 2,100 compounds screened, about 1,100 (52%) were called active. Not shown: some 29% with an inconclusive outcome. So high a share suggests a set chosen from earlier hits. The list shows a part of the results. A number with no mark means an inactive call. Calls come from the whole dose curve; as a rule, active = well fitted inhibition curve with a large enough effect; inconclusive = small, poorly fitted or top-dose-only effect; inactive = no such curve, though single readings can be large or run the other way.
% is set by controls: 0 for no effect and ±100 for the full control effect; potency is the fitted concentration of half-maximal effect.

Sequence of DNA dC->dU-editing enzyme APOBEC-3F (Homo sapiens) (Q8IUX4 whole entry, looked up): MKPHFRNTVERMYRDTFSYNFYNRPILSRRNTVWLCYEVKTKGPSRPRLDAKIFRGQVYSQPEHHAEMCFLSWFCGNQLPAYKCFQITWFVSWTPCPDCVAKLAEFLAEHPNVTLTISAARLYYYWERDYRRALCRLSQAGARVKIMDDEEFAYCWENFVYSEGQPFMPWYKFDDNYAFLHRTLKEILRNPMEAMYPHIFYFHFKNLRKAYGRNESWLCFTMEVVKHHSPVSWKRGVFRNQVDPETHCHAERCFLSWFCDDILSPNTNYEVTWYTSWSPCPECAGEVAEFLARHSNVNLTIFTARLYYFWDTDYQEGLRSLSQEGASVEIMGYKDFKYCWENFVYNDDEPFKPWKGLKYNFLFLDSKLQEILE

This test addresses DNA dC->dU-editing enzyme APOBEC-3F (Homo sapiens) (UniProt Q8IUX4). The test is described as follows: qHTS for inhibitors of Vif-A3F interactions: Cherry picks counterscreen. Note: nearly all actives have a fitted effect of over 65% in size. The following applies: HeLa A3F-eYFP/Vif cells, eYFP fluorescence, 24 h; series mostly up to 46.1 µM; activity, negative = inhibitor: at the top concentration. The source says: The recent discovery and characterization of host restriction factors, which provide a potent defense to invading retroviruses, has provided new targets for antiviral drug development. APOBEC3G (A3G) and APOBEC3F (A3F) are potent cytidine deaminases that block HIV-1 replication; HIV-1 expresses the Vif protein, which counteracts A3G and A3F by binding to them and inducing their proteasomal degradation. The Vif-A3G and Vif-A3F interactions provide two potential targets for development of small molecules which can interfere with the ability of Vif to degrade A3G or A3F. […] To identify inhibitors that can interfere with Vif mediated degradation of A3G and A3F, we have developed Hela cell lines that stably express A3G or A3F tagged with eYFP at the C-terminal end (A3G-eYFP or A3F-eYFP, respectively) and Vif. In the absence of an inhibitor, Vif induces degradation of A3G-eYFP and A3F-eYFP, and the cells are not fluorescent. In the presence of an inhibitor, it is expected that Vif will be unable to degrade A3G-eYFP and/or A3F-eYFP, resulting in an increase in yellow fluorescence. In this counterscreen assay, Vif A3F was screened against the cherry picks ordered from the MLSMR. NIH Chemical Genomics Center [NCGC] NIH Molecular Libraries Probe Centers Network [MLPCN] MLPCN Grant: MH093245 Assay Submitter (PI): Vinay Pathak, National Cancer Institute
A3F-Vif cells were harvested from T225 flask and resuspended in phenol free OPTI-MEM medium with 5% FBS. Then 5 uL of 140,000 cells/mL resuspended cells was dispensed into each well of low base Aurora COC 1,536-well plates (black walled, clear bottom) using a Multidrop Combi dispenser. After overnight culture at 37 deg C with 5% CO2, a total of 23 nL of compounds at 5 selected concentrations from the NPC or positive control (2 mM stock of MG132) in DMSO was transferred to each well of the assay plate using a pintool (Kalypsys, San Diego, CA), and the plates were further incubated at 37 deg C with 5% CO2 for 24 hours. After that, the plates were measured on Acumen Explorer (TTP Lab Tech). The fluorescence was detected by 488 nm/Ex and […].
Background: In qHTS, concentration-response curves come from the screen itself.
Consider `COc1ccc(-n2nc3c(N4CCCC(C(=O)NCCc5ccccc5C)C4)nnc(C)c3c2C)cc1` (stereo unspecified), for which the Potency was 25.9 µM (active). Consider `N#C/C=C/N1CCN(C(=O)c2ccco2)CC1`, for which the “activity, negative = inhibitor” value was 15% [at 36.9 µM]. As to `CCCn1nc(C(=O)N2CC(=O)Nc3ccccc32)c2ccccc2c1=O`, the Potency was 11.2 µM (active). On to `CCOC(=O)c1c(C)sc(-c2c(-c3ccccc3)[nH]c3[nH]c(=O)[nH]c(=O)c23)c1O`, for which the Potency is 23.1 µM (active). For `CCCn1c(C2CCCN2c2nc(-c3cccc(Br)c3)cs2)nc2ccccc21` (stereo unspecified), the “activity, negative = inhibitor” value was 8.29%. In the case of `C[n+]1cc(C(=O)N2CCCCC2)ccc1/C=C/c1c[nH]c2ccccc12`, the Potency is 11.2 µM (active).

On to `NC(=O)c1ccccc1NC(=S)NC(=O)CCc1ccccc1`, for which the Potency is 9.94 µM (active). Regarding `O=C1OC(/C(=C\Nc2cc(Cl)ccc2O)[N+](=O)[O-])c2ccccc21` (stereo unspecified), the “activity, negative = inhibitor” value was -22.5% [at 36.9 µM]. `COc1cccc(N2CCN(Cc3nc4scc(-c5ccccc5)c4c(=O)[nH]3)CC2)c1`: the Potency is 9.94 µM (active). On to `Fc1ccc(COc2ccc3ccccc3c2CNc2nn[nH]n2)cc1`, for which the Potency was 19.8 µM (active). With `N#CC1=C(N)C(C#N)(C#N)[C@H](c2ccoc2)[C@H]2CN(Cc3ccccc3)CC=C12`, the Potency is 4.98 µM (active). On the same count and under the same terms, the same measure for `COc1cccc(N2CC(O)=C(c3nc4ccccc4s3)C2=N)c1`: 7.9 µM (active); for `Cc1cccc2cc3c(N)c(C(=O)N4CCc5ccccc54)sc3nc12`: 6.51 µM (active). As for `O=[N+]([O-])c1ccc(N2CCN(Cc3ccccc3)CC2)c2c1no[n+]2[O-]`, the Potency is 15.8 µM (active). For the molecule `Cn1c(N)c(-c2ccccc2)c2ccc([N+](=O)[O-])cc2c1=O`, the Potency is 14 µM (active). In the case of `S=C(NCCSCc1ccc(Cl)cc1)Nc1ccccc1`, the “activity, negative = inhibitor” value was -10.3%. Turning to `O=C(O)Cc1sc(NC2CCCCC2)nc1-c1ccc(Cl)cc1`, the “activity, negative = inhibitor” value is -13.1%. Regarding `O=C(C(=O)N1CCN(c2ccccc2Cl)CC1)c1c[nH]c2ccccc12`, the “activity, negative = inhibitor” value was -0.112% [at 36.9 µM]. For the molecule `CCNC(=S)N/N=C(\C)c1ccc(N2CCOCC2)cc1`, the “activity, negative = inhibitor” value is -2.23%. Take `COc1ccc(S(=O)(=O)NN(C)c2nc(C(F)(F)F)nc3ccccc23)cc1`: the Potency was 11.2 µM (active). On to `COc1ccc(N=Cc2oc3ccc4ccccc4c3c2O)cc1`, for which the Potency was 9.2 µM (active). The same measure, in the same setting: the same measure for `N#C/C(=C\c1ccc(-c2ccc(C(=O)O)cc2)o1)c1nc2ccccc2[nH]1`: 2.59 µM (active). Regarding `Cc1ccc(N2C(=O)CS/C2=C(\C(Cl)=C(Cl)Cl)[N+](=O)[O-])cc1`, the “activity, negative = inhibitor” value is -2.43%.

Regarding `CCCCCCN1C[C@H](O)[C@@H](n2cc(COC(=O)c3ccccc3)nn2)C[C@@H]1c1ccc(C)cc1`, the “activity, negative = inhibitor” value was -0.577%. Take `CCCC1=[N+](CC(=O)c2ccc(Br)cc2)CCn2cccc21`: the “activity, negative = inhibitor” value is -9.63%. As to `O=c1c(O)c(-c2cccs2)oc2ccccc12`, the Potency was 2.59 µM (active). On to `N#CC1=C(N)Oc2ccc3ccccc3c2C1c1cccnc1` (stereo unspecified), for which the Potency was 2.8 µM (active). With `CC(C)CC[n+]1ccccc1/C=C/c1ccc(N(C)C)cc1`, the Potency is 18.4 µM (active). As to `COc1ccc(C2CC(c3ccncc3)=NN2c2ccc(S(N)(=O)=O)cc2)cc1` (stereo unspecified), the Potency is 20.6 µM (active). `CCCCN1C(=O)C2Cc3c([nH]c4ccccc34)CN2C1=S` (stereo unspecified): the Potency is 15.8 µM (active). With `COc1ccc(NC(=O)C2(C)Cc3c(-c4cccc(NC(C)=O)c4)ccnc3O2)cc1` (stereo unspecified), the Potency was 2.8 µM (active). Turning to `CN(C)c1ccc(/C=C/c2cc(N(C)C)nc3ccccc23)cc1`, the Potency was 8.2 µM (active). Take `COc1ccc(NC(=O)C2Cc3c(-c4cccc(NC(C)=O)c4)ccnc3O2)cn1` (stereo unspecified): the Potency is 7.9 µM (active). As for `CC(/C=N/NC(=O)c1cccc(F)c1)=C\c1ccccc1`, the Potency was 12.5 µM (active). For the molecule `CCN(CC)c1ccc(/C=C/C2=C3C=CC=CC3NC=C2)cc1` (stereo unspecified), the Potency was 23.1 µM (active). Turning to `CCc1ccc(C(=O)/C=C/c2ccc([N+](=O)[O-])o2)cc1`, the Potency is 15.8 µM (active).

On to `COc1cc2c(cc1OC)C(C)N(C(=O)c1cc(Cl)nc(Cl)c1)CC2` (stereo unspecified), for which the “activity, negative = inhibitor” value was -61.7% [at 36.9 µM]. As for `COc1cc(N2CCCC2)c(OC)cc1/C=C(/C#N)c1ccc(F)cc1`, the Potency is 9.2 µM (active).

For `Cc1cc(C)c2nccc(/C=C/c3ccc(N(C)C)cc3)c2c1`, the Potency was 13 µM (active).

For `Cc1ccc(NC(=S)Nc2ccccn2)c(C)c1`, the “activity, negative = inhibitor” value is 1.93%.

Turning to `Nc1c(C(=O)N/N=C/c2ccccc2Cl)oc2nc(-c3ccccc3)cc(-c3ccco3)c12`, the Potency is 10.3 µM (active). `CCOC(=O)c1sc(NC(=S)NC(=O)c2ccco2)nc1C`: the “activity, negative = inhibitor” value is 1.21%.

For `O=c1[nH]c2ccccc2n2c(C(F)(F)F)nnc12`, the Potency was 16.4 µM (active). As for `COc1ccc(NC(=S)Nc2ncccc2C)c(OC)c1`, the “activity, negative = inhibitor” value was -8.96% [at 36.9 µM].

For the molecule `Cc1ccc2nc(-c3ccccn3)c(Nc3ccccc3C)n2c1`, the “activity, negative = inhibitor” value was 3.66%.

With `COC(=O)CCC(=O)NC(=S)Nc1sc(C)c(C)c1C(N)=O`, the Potency is 1.25 µM (active).
